Entries with a potency or affinity are not part of this list.
Tests used:
[1] = tested on: Staphylococcus aureus; conditions: Concentration 32 ug.mL-1;; ASSAY_TEST Inhibition of Bacterial Growth; detection method Absorption (OD600); MEDIA CAMHB; plate type 384well; NBS; CORNING #3640; time 18 hr
[2] = tested on: Escherichia coli; conditions: Concentration 32 ug.mL-1;; ASSAY_TEST Inhibition of Bacterial Growth; detection method Absorption (OD600); MEDIA CAMHB; plate type 384well; NBS; CORNING #3640; time 18 hr

Compound | Inhibition [1] [%] | Inhibition [2] [%]
COc1ccc(N(Cc2cccc(OC)c2)S(=O)(=O)c2ccc3nnc(C)n3c2)cc1 | -9.05 | 0.15
COc1ccc(Cl)cc1NC(=O)Cn1nc2c3cc(-c4ccc(C)c(C)c4)nn3ccn2c1=O | -18.41 | -23.9
Cc1cc(Br)ccc1NC(=O)Cn1nc2c(SC3CCCCC3)nccn2c1=O | 6.25 | -6.44
Cc1ccc(-c2ccc3nn(CC(=O)Nc4ccccc4)c(=O)n3n2)cc1C | 3.99 | -8.76
O=S(=O)(c1ccc2nncn2c1)N(Cc1cc(F)cc(F)c1)c1ccc2c(c1)OCO2 | 8.77 | -5.98
Cc1cc(C)cc(Nc2nc(C)cc3nn(CC(=O)NC4CCCC4)c(=O)n23)c1 | 11.66 | 0.01
Cc1nnc2c(S(=O)(=O)N(Cc3ccccc3Cl)c3ccc(F)c(F)c3)cccn12 | 38.47 | -6.82
Cc1cccc(NC(=O)Cn2nc3c(SC4CCCCC4)nccn3c2=O)c1C | 2.67 | 2.06
CCOc1ccc(NC(=O)Cn2nc3c4cc(-c5ccc(C)c(C)c5)nn4ccn3c2=O)cc1 | -9.23 | 1.9
COc1cccc(-n2ccn3c(SCC(=O)NC(C)C)nnc3c2=O)c1 | 11 | -7.26
Cc1ccc(-c2cc3c4nnc(CCC(=O)NCc5ccc(F)c(Cl)c5)n4ccn3n2)cc1C | 9.12 | -0.93
CCCCn1c(=O)c2sccc2n2c(=O)n(CC(=O)c3ccc(C)cc3C)nc12 | -3.74 | -4.86
